The list is not random: actives were taken first. Their share in the collection is about 2.2%.
LGR2 antag: inhibitors of bursicon-induced Drosophila LGR2 receptor cAMP signaling. HEK293 LGR2, CRE-luciferase, bursicon-stimulated, 4 h. AID 720647. 0.35% of 380,000 active. inhibition, % at 9.99 µM;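 active = drop in luminescence signal, shown as inhibition above about 50% in the replicate tests, limit read from the data, passing the limit was not always enough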;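 also: agonist challenge used bursicon conditioned medium at about half maximal strength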
HSP90 inh: HSP90 refolding inhibition in rabbit reticulocyte lysate; 0.91% of 290,000 active; luciferase refolding luminescence, 3 h; AID 1789; inhibition, % at 5.6 µM;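 active = inhibition above the screen-wide mean plus 3 SD, computed separately per campaign, cut at about 16% in these data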;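 also: 0% = DMSO wells and 100% = 60 µM geldanamycin wells; inhibitors lower the luminescence because luciferase stays unfolded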
TWEAK Fn14 block: blocks TWEAK-Fn14 interaction in a reporter cell assay; TWEAK-stimulated Fn14 reporter cells, luciferase luminescence, 8 h; inhibition, % at 10 µM; 2% of 360,000 active; AID 1159606; in the data active = inhibition above about 50%
TROY NFkB inh: TROY signaling inhibition; Q293 LMP1-TROYcd NF-kB luciferase reporter, 4 h; inhibition, % at 10 µM; 0.98% of 360,000 active; AID 1347056;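 active = compounds whose plate-normalised and pattern-corrected inhibition of the luciferase reporter signal at the single screening dose is 50% or more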
The depositor's hits bear a star; . = not tested or not shown; ! = a repeat was not active.

SMILES	LGR2 antag	HSP90 inh	TWEAK Fn14 block	TROY NFkB inh
CCCCCn1c(N)c(C(=O)NCCN2CCOCC2)c2nc3ccccc3nc21	.	8	17	36
Cc1cc(C)cc(N2C(=O)NC(=O)/C(=C\c3cccn3-c3ccccc3)C2=O)c1	32	-2	66*	49
Cc1cccc(N2C(=O)NC(=O)/C(=C\c3cnc(-c4ccccc4)nc3)C2=O)c1	9	-4	10	-20
COc1cccc(CNC2CN3CCC2CC3)c1OC (centres undefined)	.	0	68*	7
COC(=O)[C@@H]1[C@@H](CO)[C@@H]2Cn3c(ccc(-c4ccccc4F)c3=O)[C@H]1N2C(=O)C1CC1	4	.	.	.
CCOC(=O)[C@]12Cc3cc(C)ccc3[C@H]1N(CCC(=O)OC)C(=O)c1cc(OC)ccc12	31	.	1	36
O=c1[nH]c2ccccc2n1C1CCN(C(CCc2ccccc2)c2nnnn2-c2ccc3c(c2)OCCO3)CC1 (centres undefined)	92*	.	70*	59*
CCOc1ccc(-c2cc(C)[n+](CCc3ccc(OC)c(OC)c3)c(-c3ccc(OCC)cc3)c2)cc1	27	5	7	53*
CC(O)C1C=CC=CC(=O)OC2CC3OC4C5OC5(C)CCC4(COC(=O)C4OC4(C)C(O)CO1)C2(C)C31CO1 (centres undefined)	101*	.	99*	85*
Nc1c(C(=O)NCc2ccco2)c2nc3ccccc3nc2n1Cc1ccc(F)cc1	-23	7	22	62*
O=C(Cc1ccccn1)N1CCCCN2[C@H](CO)[C@@H](c3ccc(-c4ccccc4)cc3)[C@@H]2C1	20	.	.	.
CCOC(=O)[C@]12Cc3ccccc3[C@H]1N(C)C(=O)c1cc(OC)ccc12	28	.	19	12
CCc1ccc(N2C(=O)NC(=O)/C(=C/c3cccn3CCOc3ccc(C)cc3)C2=O)cc1	16	4	0	-94
CC[n+]1c(/C=C/C=C/c2ccc(N(C)C)cc2)sc2ccccc21	36	2	56*	52*
Cc1cccc(S(=O)(=O)N2[C@@H]3c4ccc(-c5ccncc5)c(=O)n4C[C@H]2[C@H](CO)[C@H]3C(=O)O)c1	-13	.	.	.
COC(=O)[C@@H]1[C@@H](CO)[C@@H]2Cn3c(ccc(-c4cccc(F)c4)c3=O)[C@H]1N2C(=O)CC1CC1	7	.	.	.
CCCNC(=O)[C@H]1[C@H](CO)[C@H]2Cn3c(cccc3=O)[C@H]2N1C	1	.	.	.
CCC1(OC(=O)CN)C(=O)OCc2c1cc1n(c2=O)Cc2cc3ccccc3nc2-1 (centres undefined)	96*	4	82*	69*
COC(=O)[C@@H]1[C@@H](CO)[C@@H]2Cn3c(ccc(-c4cccc(OC)c4)c3=O)[C@H]1N2C(=O)c1ccccc1F	5	.	.	.
CCC(C)C1NC(=O)C(NC(=O)C(CC(C)C)N(C)C(=O)C2CCCN2C(=O)C(C)O)C(C)OC(=O)C(Cc2ccc(OC)cc2)N(C)C(=O)C2CCCN2C(=O)C(CC(C)C)NC(=O)[C@H](C)C(=O)[C@H](C(C)C)OC(=O)CC1O (some centres undefined)	101*	.	102*	85*
O=C(Cc1cccnc1)N1CCCCN2[C@@H](CO)[C@@H](c3ccc(/C=C/c4ccccc4)cc3)[C@@H]2C1	-3	.	.	.
CC(=O)OC(C)(C)/C=C/C(=O)C(C)(O)C1C(O)CC2(C)C3CC=C4C(CC(O)C(=O)C4(C)C)C3(C)C(=O)CC12C (centres undefined)	89*	.	63*	61*
Cc1cc(C)cc(N2C(=O)NC(=O)/C(=C\c3cccn3-c3ccc(Cl)cc3)C2=O)c1	.	-1	103*	53*
Oc1ccc(-[n+]2c(-c3ccccc3)cc(-c3ccccc3)cc2-c2ccccc2)cc1	103*	.	87*	62*
CC=Cc1ccc2n(c1=O)C[C@@H]1[C@@H](CO)[C@H](C(=O)OC)[C@H]2N1C(=O)CC1CC1 (mixture of isomers)	-6	.	.	.
SMILES	LGR2 antag	HSP90 inh	TWEAK Fn14 block	TROY NFkB inh
COC(=O)[C@H]1[C@H](CO)[C@H]2Cn3c(ccc(C4=CCCCC4)c3=O)[C@@H]1N2Cc1cccnc1	-3	.	.	.
CCn1c(O)c(N=Nc2ccc(S(=O)(=O)N3CCOCC3)cc2)c(=O)n(CC)c1=S	13	3	57*	18
C[C@@H]1CN([C@@H](C)CO)C(=O)CCCn2cc(nn2)CO[C@@H]1CN(C)C(=O)Oc1ccc2ccccc2c1	8	.	.	.
C[C@@H]1O[C@@H](O[C@@H]2C=C3CCC4C(CC[C@]5(C)[C@@H](c6ccc(=O)oc6)CC[C@]45O)[C@@]3(C)CC2)[C@H](O)[C@H](O)[C@H]1O (some centres undefined)	0	.	82*	47
CCCCCn1c(N)c(C(=O)NCc2cccs2)c2nc3ccccc3nc21	.	4	.	.
CCc1ccc(N2C(=O)NC(=O)/C(=C/c3cccn3CCOc3ccc(C(C)CC)cc3)C2=O)cc1 (centres undefined)	-14	29*	65*	41
CCOC(=O)[C@]12Cc3cc(OC)ccc3[C@H]1N(C1CCCCC1)C(=O)c1cc(OC)ccc12	51*	.	11	55*
CC(=O)OC(C)(C)/C=C/C(=O)[C@](C)(O)[C@H]1[C@H](O)C[C@@]2(C)[C@@H]3CC=C4[C@H](C[C@H](O)C(=O)C4(C)C)[C@]3(C)C(=O)C[C@]12C	.	0	65*	62*
CCCCn1nnnc1C(CCc1ccccc1)N1CCC(n2c(=O)[nH]c3ccccc32)CC1 (centres undefined)	106*	.	31	27
CCN1[C@@H]2Cn3c(ccc(-c4cccc(OC)c4)c3=O)[C@H]1[C@@H](C(=O)OC)[C@@H]2CO	7	.	.	.
CC12CC[C@H]3[C@@H](CCC4(O)C[C@H](O)CCC34/C=N/NC(=O)c3ccc(O)cc3)C1(O)CCC2C1=CC(=O)OC1 (some centres undefined)	-6	1	-12	6
COc1ccc(C(=O)N/N=C/C23CC[C@@H](O)CC2(O)CC[C@@H]2[C@@H]3CCC3(C)C(C4=CC(=O)OC4)CCC23O)cc1 (some centres undefined)	17	1	-12	-6
CCn1nc(-c2cccs2)nc2c(=O)n(C)c(=O)nc1-2	.	.	73*	66*
O=C(O)[C@H]1[C@H](CO)[C@H]2Cn3c(ccc(-c4ccccc4F)c3=O)[C@@H]1N2C(=O)Nc1ccccc1	9	.	.	.
COC(=O)[C@H]1[C@H](CO)[C@H]2Cn3c(ccc(/C=C/c4ccccc4)c3=O)[C@@H]1N2CC1CCCC1	11	.	.	.
CCN1/C(=C\C=C\C2=[N+](CC)c3ccccc3C2(C)C)C(C)(C)c2ccccc21	.	6	100*	65*
N#CC(C#N)=NNc1ccc(-n2ccc(C(F)(F)F)n2)cc1	78*	4	91*	67*
N#Cc1cccc(-c2ccc([C@H]3[C@H](CO)N4CCCCN(C(=O)Cc5cccnc5)C[C@@H]34)cc2)c1	-16	.	.	.
COC(=O)[C@@H]1[C@@H](CO)[C@@H]2Cn3c(ccc(C4=CCCCC4)c3=O)[C@H]1N2CC1CCCC1	-5	.	.	.
CC=Cc1ccc2n(c1=O)C[C@H]1[C@H](CO)[C@@H](C(=O)OC)[C@@H]2N1C(=O)CC (mixture of isomers)	-2	.	.	.
COC(=O)[C@H]1[C@H](CO)[C@H]2Cn3c(ccc(-c4ccccc4F)c3=O)[C@@H]1N2C(=O)C1CC1	-6	.	.	.
C=C1C(=O)O[C@@H]2C[C@@H](C)[C@@H]3C=CC(=O)[C@@]3(C)[C@@H](O)[C@H]12	102*	.	104*	32
CC(=O)C1CCC2(O)C3CCC4=CC(=O)CCC4(C)C3CCC12C (centres undefined)	3	.	-5	-6
C[C@H]1CCC/C=C/[C@@H]2C[C@H](O)C[C@H]2[C@H](O)/C=C/C(=O)O1	17	.	55*!	-66
CC(=O)O[C@@H]1CC[C@]2(C)C3CC[C@]4(C)C(=O)[C@H](O)CC4C3[C@@H](OC(C)=O)C[C@H]2C1 (some centres undefined)	29	.	53*	30

Source: PubChem BioAssay (several laboratories)
